D1 mod = allosteric modulators of human D1 dopamine receptor; HEK293 D1, CRE-luciferase, dopamine EC30 potentiation; actives deviate in either direction; P21728; 5.9% of 58,000 active; B-score at 10 µM;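 active = luminescence count or its row- and column-corrected plate score outside the 99.7% band of the plate's sample wells, on either side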
Target sequence (P21728 whole entry, looked up): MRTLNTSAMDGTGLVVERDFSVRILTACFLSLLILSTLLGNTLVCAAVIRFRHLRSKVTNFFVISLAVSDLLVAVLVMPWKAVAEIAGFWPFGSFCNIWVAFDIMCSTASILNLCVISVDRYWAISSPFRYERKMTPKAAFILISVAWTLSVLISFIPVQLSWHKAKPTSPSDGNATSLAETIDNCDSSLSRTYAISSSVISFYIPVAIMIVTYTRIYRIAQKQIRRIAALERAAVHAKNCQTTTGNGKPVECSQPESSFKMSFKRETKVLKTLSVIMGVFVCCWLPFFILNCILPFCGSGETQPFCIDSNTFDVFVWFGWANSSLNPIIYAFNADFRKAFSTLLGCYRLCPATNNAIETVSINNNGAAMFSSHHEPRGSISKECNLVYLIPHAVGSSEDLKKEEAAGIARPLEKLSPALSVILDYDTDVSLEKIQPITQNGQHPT
BAP1 inh = inhibitors of human BAP1 deubiquitinase. Q92560. recombinant BAP1, Ub-AMC hydrolysis fluorescence kinetic; hits give low values. calls only at 20 µM. 0.48% of 72,000 active;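 active = activity remaining at or below 50% of control, provided the compound also passes the data quality filters; inactive = the rest, including low values that fail the filters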
DAT uptake mod = human DAT dopamine uptake with cocaine, either direction | AID 449768 | Q01959 | B-score at 10 µM | LLC-PK1 hDAT cells, [14C]-dopamine uptake with cocaine IC80; actives deviate in either direction | 1.3% of 110,000 active;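 active = Z score or B-score, a plate-position-corrected score, falls beyond the plate's 99.7% confidence bounds, in either direction; inactive = both scores lie inside the 99.7% bounds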
D1 PAM confirm = D1 receptor (human) allosteric modulation, confirmed; shares compounds with D1 mod; luminescence at 10 µM; AID 642; HEK293 D1 CRE-luciferase, dopamine EC30 potentiation; hits give high values; 88% of 2,200 active;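 active = luminescence in either of two replicates above the same-plate mean plus 3 SD of the low-dose dopamine control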
D1 ag no DA = activates D1 CRE-luciferase signal without dopamine present. shares compounds with D1 mod. HEK293 D1 CRE-luciferase, luminescence, no dopamine; hits give high values. luminescence at 10 µM. 0.8% of 1,900 active. AID 646; in the data active = luminescence above about 3900
Isoprot counter = isoproterenol response counter-screen activity for D1 modulators; shares compounds with D1 mod; HEK293 D1 CRE-luciferase, isoproterenol EC30 counter-screen; hits give high values; luminescence at 10 µM; 63% of 2,200 active; AID 647;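 active = luminescence in either replicate above plate mean of wells with a partly effective reference agonist dose plus 3 SD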;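 note: isoproterenol raises cAMP through native beta-adrenoceptor Gs so signal bypasses D1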
Hits are given with their value; 0 = inactive; - = no result shown. This excerpt belongs to a sample that is enriched for hits.

SMILES | D1 mod | BAP1 inh | DAT uptake mod | D1 PAM confirm | D1 ag no DA | Isoprot counter
COc1ccc(C(c2nnnn2C2CCCCC2)N2CCN(c3ccc(OC)cc3)CC2)cc1 (centres undefined) | 0 | 0 | 0 | - | - | -
COc1ccc(C2CC(C(F)(F)F)n3ncc(C(=O)NC(C)C)c3N2)cc1OC (centres undefined) | - | 0 | - | - | - | -
COc1ccc(-n2nc(C(=O)NCC(=O)NCc3ccco3)c3ccccc3c2=O)cc1Cl | 0 | - | 0 | - | - | -
CCc1nc(-c2ccccc2)cc2cc(OC)c(OC)cc12 | - | 0 | - | - | - | -
CCCc1[nH]nc2c1C(c1cc(OC)ccc1F)C(C#N)=C(N)O2 (centres undefined) | 8.2 | 0 | 0 | 9940 | - | 3020
COC(=O)c1c(NC(=O)CSc2nccn2C)sc2c1CCC(C(C)(C)C)C2 (centres undefined) | - | 0 | - | - | - | -
O=C(c1cc2n(n1)C(C(F)(F)F)CC(c1ccco1)N2)N1CCc2ccccc2C1 (centres undefined) | 0 | 0 | 0 | - | - | -
Cc1cc(C)c2cc(CN(CCO)C(=O)Nc3ccc(Cl)cc3)c(=O)[nH]c2c1 | 0 | 0 | 0 | - | - | -
CC1=CN2C(=O)CC(=O)N=C2C=C1 | - | 0 | - | - | - | -
CCC(CC)C(=O)Nc1cc(NC(=O)C(CC)CC)cc(C(=O)O)c1 | 0 | 0 | 0 | - | - | -
CCCCOc1ccc(OC(=O)c2cncc(Br)c2)cc1 | - | 0 | - | - | - | -
COc1ccc(-c2cnc(N)nc2-c2ccc(OC)cc2O)cc1 | 14 | 0 | 0 | 16148 | - | 2836
CC(=O)c1c(O)c2ccccc2oc1=O | - | 0 | - | - | - | -
O=C(C1COc2ccccc2O1)N1CCOCC1 (centres undefined) | 0 | 0 | 0 | - | - | -
COc1ccccc1OCC(=O)Nc1oc(-c2ccccc2)c(-c2ccccc2)c1C#N | 0 | - | 0 | - | - | -
O=C(CSc1nc2ccccc2c(=O)n1-c1ccccc1)c1ccc(F)cc1 | - | 0 | - | - | - | -
CCS(=O)(=O)n1nc(-c2ccc(C)cc2)nc1N | 0 | 0 | 0 | - | - | -
CN(Cc1ccccc1)c1nc2c(c(=O)[nH]c(=O)n2C)n1Cc1ccccc1 | 23.1 | 0 | 0 | 19372 | 0 | 5128
COc1ccc(OC)c(NC2c3ncccc3C(=O)N2Cc2ccco2)c1 (centres undefined) | 8.7 | 0 | 0 | 11124 | - | 3236
CCCn1c(=O)c2ccccc2n2c(SCc3nc4ccccc4s3)nnc12 | 6.7 | 0 | 0 | 7964 | 0 | 0
C=CCSc1nc(N)c2c(C)c(C)sc2n1 | 4.9 | 0 | 0 | 18248 | 0 | 4196
COc1cccc2cc(NC(=O)c3ccc(Cl)cc3)c(=O)oc12 | - | 0 | - | - | - | -
Cc1onc(-c2ccccc2Cl)c1C(=O)N1CCCc2ccccc21 | 0 | 0 | 0 | - | - | -
Oc1ccccc1-c1cc(-c2ccccc2Cl)[nH]n1 | 0 | 0 | 0 | - | - | -
CCn1cc(C(=O)NCC(=O)OC)c2cc(OC)c(OC)cc2c1=O | 0 | - | 0 | - | - | -
SMILES | D1 mod | BAP1 inh | DAT uptake mod | D1 PAM confirm | D1 ag no DA | Isoprot counter
CC(=O)Nc1nc(CC(C)C)cc(-c2ccco2)c1C#N | 9.7 | 0 | 0 | 15584 | - | 3304
Cc1cc(C(F)F)n2ncc(C(=O)NCc3ccccc3C(F)(F)F)c2n1 | 5.3 | 0 | 0 | 8576 | - | 3500
CCCc1cc(C(N)=O)c(NC(=O)c2ccco2)s1 | 5 | 0 | 0 | 10424 | 0 | 3216
O=C(NCCNC(=O)C(c1ccccc1)c1ccccc1)c1ccco1 | 5.3 | 0 | 0 | 6392 | - | 0
CCOC(=O)c1c(N)nn(C(C)=O)c1-c1ccccc1 | 20 | 0 | 0 | 19148 | 0 | 4208
COc1ccccc1-c1nnc(SCC(=O)N2CCOCC2)o1 | 0 | 0 | 0 | - | - | -
COC(=O)c1ccc(CSc2nc3ccccc3c(=O)n2-c2ccccc2)o1 | - | - | 0 | - | - | -
CCOc1cccc2cc(C(N)=O)c(=Nc3sc4c(c3C(N)=O)CCCC4)oc12 | - | 0 | - | - | - | -
COC(=O)c1cc(NC(=O)CSc2nc(C)cc(=O)[nH]2)cc(C(=O)OC)c1 | 2.9 | 0 | 0 | 6652 | 0 | 0
Cc1cc(-c2ccco2)c(C#N)c2nc3ccccc3n12 | 0 | - | 0 | - | - | -
Cc1ccc(NC(=O)CCCCCN2C(=O)c3ccccc3C2=O)c(Br)c1 | - | 0 | - | - | - | -
CCOC(=O)C1CCN(c2ncnc3c2oc2ccccc23)CC1 | 0 | 0 | 0 | - | - | -
O=C(Nc1nnc(CCc2ccccc2)s1)c1cccc(Br)c1 | - | 0 | - | - | - | -
